This is a sample that favours compounds with a hit; in the whole collection about 1.9% have one here.
RXFP1 ag – RXFP1 (human) receptor agonism; AID 2676; hit rate 0.3% among 370,000; HEK293T-RXFP1 cAMP TR-FRET, 30 min; response scale: percent of porcine relaxin response, buffer zero; Q9HBX9; Potency, µM (doses to about 57.5 µM), inactives show top-dose activation, usual class: activators; further: potency means the concentration at half of the fitted maximal effect; on the % scale 0 is the no-effect control and ±100 the full control effect; nearly all actives have a fitted effect of over 60% in size
Target sequence (Q9HBX9 whole entry, looked up): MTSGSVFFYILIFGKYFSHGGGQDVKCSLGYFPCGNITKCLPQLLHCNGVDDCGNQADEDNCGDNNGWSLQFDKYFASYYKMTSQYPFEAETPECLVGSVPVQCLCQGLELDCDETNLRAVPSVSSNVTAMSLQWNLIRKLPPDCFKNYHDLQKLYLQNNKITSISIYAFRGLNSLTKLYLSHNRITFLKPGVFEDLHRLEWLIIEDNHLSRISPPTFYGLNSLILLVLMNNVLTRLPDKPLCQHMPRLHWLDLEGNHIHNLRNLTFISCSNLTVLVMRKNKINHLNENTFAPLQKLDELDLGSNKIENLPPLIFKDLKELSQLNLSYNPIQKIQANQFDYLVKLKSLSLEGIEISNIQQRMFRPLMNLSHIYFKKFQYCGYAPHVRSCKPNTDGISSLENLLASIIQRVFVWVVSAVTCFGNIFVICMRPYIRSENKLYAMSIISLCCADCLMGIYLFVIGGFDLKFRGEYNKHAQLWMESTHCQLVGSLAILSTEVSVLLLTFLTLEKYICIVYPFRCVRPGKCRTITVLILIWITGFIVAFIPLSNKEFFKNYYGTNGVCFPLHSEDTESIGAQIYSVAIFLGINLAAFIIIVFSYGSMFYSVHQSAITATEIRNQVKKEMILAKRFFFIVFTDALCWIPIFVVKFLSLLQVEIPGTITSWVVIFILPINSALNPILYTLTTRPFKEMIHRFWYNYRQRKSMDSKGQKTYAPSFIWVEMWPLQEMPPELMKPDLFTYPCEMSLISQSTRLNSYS
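Agonist response is measured as cAMP accumulation in an RXFP1-transfected HEK293T line under PDE4 inhibition. Values are scaled between buffer-only and 29 nM porcine relaxin, and EC50s come from standard Hill equation fits.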
BRCA1 expr up – increases BRCA1 expression; MCF7-BRCA1-FFLuc reporter, luminescence, 48 h; response scale: scaled: vehicle 0%, 10 µM genistein 100%; Potency, µM (highest dose often 46.1 µM), for the others: at the top dose activation, most hits filed as activators; hit rate 1.1% among 380,000; further: potency means the concentration at half of the fitted maximal effect; nearly all actives have a fitted effect of over 80% in size
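Using MCF7 cells harboring a BRCA1 firefly luciferase reporter, plated 2 h before compound pinning, the screen measured luminescence after 48 h incubation. Responses were normalized to DMSO and 10 microM genistein, then fitted for concentration-effect.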
IL2 activator – activators of IL-2 | activation, % (series mostly up to about 46 µM) | hit rate 0.065% among 360,000 | IL-2 activation reporter assay, cell-based qHTS; stimulated with anti-CD3/CD4/CD28 beads; in transgenic mouse T cells; in the data active means activation above about 50%; inconclusive means mostly about 30% to 49%; further: 0% is about no effect
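Unstimulated transgenic mouse T cells; 60-min compound exposure; bead-based TCR/CD4/CD28 stimulation; 18 h culture, 37 degrees C; dual fluorescence (EGFP, DsRed) plate cytometry.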
NPSR antagonist – blocks cAMP signaling of the human neuropeptide S receptor | Q6W5P4 | CHO-NPSR cells, cAMP TR-FRET, antagonist mode | Potency, µM (highest dose often 38.3 µM), inactives show at the top dose activity change, negative = inhibition, usual class: inhibitors | hit rate 1% among 220,000; further: potency means the concentration at half of the fitted maximal effect; on the % scale 0 is the no-effect control and ±100 the full control effect; nearly all actives have a fitted effect of over 50% in size
Giardia killer – kills Giardia lamblia. Giardia lamblia trophozoite viability. hit rate 0.15% among 340,000. activity change, % at 7.66 µM, hits read low; in the data active means activity change below about -80%; inconclusive means between about -30% and that limit;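 further: parasites exposed to compound for two days anaerobically before the ATP read; on the % scale 0 is the no-effect control and ±100 the full control effect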
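Luminescent ATP signal served as the viability read-out, measured 15-30 min after adding ATP detection reagent to trophozoites that had been incubated with compounds for 48 hrs at 37 deg C anaerobically at 100 cells/well.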
RXFP1 antag – antagonists of human relaxin receptor RXFP1; Q9HBX9; hit rate 0.59% among 350,000; activity change, negative = inhibition, % at 57.5 µM; HEK293-RXFP1, relaxin-stimulated cAMP HTRF, 30 min; hits give low values;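 active means activity change of -60% or lower, but not beyond a set lower limit; inconclusive means change between -60% and -40%, or beyond the set limit; inactive means change above -40%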; further: on the % scale 0 is the no-effect control and ±100 the full control effect
* marks the source's active call; other numbers are inactive results; ? = inconclusive; nt = no result given; ! = not active in a repeat; [ ] = dose if it differs, or a comment. Unless noted, the call rests on the fitted dose curve; in most records, active means well fitted curve in the direction sought with a large enough effect; inconclusive means small, poorly fitted or top-dose-only effect, or another doubt; inactive means no such curve, though single readings can be large; an effect the other way counts as inactive or inconclusive.

SMILES	RXFP1 ag	BRCA1 expr up	IL2 activator	NPSR antagonist	Giardia killer	RXFP1 antag
CCCOc1ccccc1-c1nc(SCC(=O)c2ccccc2)n[nH]1	0%	nt	nt	nt	nt	nt
COc1cc(C(=O)Nc2nc(-c3ccc(Cl)cc3)c(C)s2)ccc1OCC(=O)Nc1ccc(F)cc1	20µM*	-47%	0	4µM*	6	-9
COc1cccc(C2C(C(=O)c3cc4cccc(OC)c4o3)=C(O)C(=O)N2c2cc(C)on2)c1OC (stereo not given)	?	-30%	0	6.3µM*	-23	3
Cc1ccc(C(=O)OCC(=O)c2ccc[nH]2)s1	0%	73%	0	8%	-13	1
CCc1ccc(C(O)(C(C)C)C(CN2CCOCC2)c2ccccc2)cc1 (stereo not given)	-1%	4%	-2	nt	1	-78*
CCOc1ccc(/C=N/NC(=O)c2ccoc2C)cc1OC	2%	10µM*	1	nt	-13	10
CN(C)c1ccc(/C=C(/C#N)C(=O)NCc2ccccc2)o1	0%	10µM*	83*	-13%	4	-4
O=C(c1ccc2c(=O)n(CC3CCCO3)c(=S)[nH]c2c1)N1CCN(C(=O)c2ccco2)CC1 (stereo not given)	nt	5%	nt	nt	-4	nt
N#Cc1nc(N)nc(N2CCCCC2)n1	nt	-34%	nt	nt	-21	nt
Cn1c(=O)n(CCOc2ccccc2Cl)c2ccccc21	-1%	5µM*	-3	-14%[46.1 µM]	8	-7
Cc1ccc(-c2nc3ccsc3c(=O)o2)cc1	3%	13µM*	0	-9%[46.1 µM]	-26	13
CCOC(=O)c1sc(NC(=O)c2ccc(Cl)s2)cc1C	2%	4.5µM*	-2	-8%[46.1 µM]	6	nt
CCOc1ccc(N=C(/C(C(=O)C(=O)N2CCOCC2)=C(\O)c2ccccc2)c2ccccc2)cc1	3%	7.9µM*	0	2%	-4	1
N#Cc1nc(-c2ccc(OCc3ccc(Cl)cc3)cc2)oc1N1CCCCCC1	nt	18%	nt	nt	2	nt
Cc1ccccc1OCC(=O)N(Cc1ccc(N(C)C)cc1)CC1CCCO1 (stereo not given)	-1%	nt	nt	nt	nt	-3
Cc1ccc(NC(=O)c2ccc(OC(=O)COc3ccc(Cl)cc3C)cc2)cc1	1%	?	10	9%	-3	1
Cc1ccc(NC(=O)c2ccc(NC(=O)C3CCCC3)cc2)c(C)c1	nt	28%	nt	nt	7	nt
Cc1ccc(C)c(OCc2cc(C(=O)N3CC[C@@H]4CCCC[C@H]4C3)no2)c1	3%	?	-1	nt	-7	-19
COC(=O)N/N=C/c1ccc(Oc2ccccc2)cc1	-3%	10µM*	-1	5%	2	-10
CCOc1ccc(C(=O)N(Cc2ccc(C(C)C)cc2)Cc2ccco2)cc1	3%	nt	nt	nt	nt	-79*
COc1cccc(NC(=O)Nc2ccc3nc(N4CCN(C)CC4)cc(C)c3c2)c1	4%	nt	nt	nt	nt	-31
COc1ccc(OCC(=O)OCc2cc(=O)n3nc(C4CC4)sc3n2)cc1	3%	0%	nt	nt	nt	nt
Cc1ccc(CNC(=O)CCCc2nnc3n(C)c(=O)c4sccc4n23)cc1	?	nt	nt	nt	nt	3
Cc1cc(N2C(=O)C(O)=C(C(=O)c3cc4ccccc4o3)C2c2cccc(Br)c2)no1 (stereo not given)	16µM*	-21%	1	nt	-17	10
Cc1ccc(S(=O)(=O)Oc2cccc(/C=N/Nc3ccc(C(=O)O)cc3)c2)cc1	0%	63%	0	?	9	-62*
SMILES	RXFP1 ag	BRCA1 expr up	IL2 activator	NPSR antagonist	Giardia killer	RXFP1 antag
CCN(CC)CCN(C(=O)c1ccc(S(=O)(=O)N2CCCCC2)cc1)c1nc2cc3c(cc2s1)OCO3	-1%	-5%	-1	10µM*	15	4
Cn1nc(C(F)(F)F)c(-c2ccc(Br)cc2)c1NC(=O)Nc1ccc(F)cc1F	5%	-74%	-1	?	6	-61*
CCCC[C@]12Cc3ccccc3C(O1)c1c(cc(-c3ccccc3)oc1=O)O2	9%[11.5 µM]	nt	nt	nt	nt	nt
Cc1ccc(-c2[nH]ncc2CNCc2ccc(CN(C)C)cc2)cc1	nt	0%	nt	nt	12	nt
Cc1nc2ccccc2c(N)c1C(=O)/C=C/c1ccccc1	-1%	-52%	-4	nt	-5	-83*
c1cc(CSc2nnc(-c3ccc4c(c3)OCO4)o2)ccn1	0%	3.2µM*	4	-3%[46.1 µM]	0	-7
CCOC(=O)c1sc(NC(=O)Cc2ccc(C)cc2)nc1C	3%	24%	2	-24%	4	0
CCOc1ccc(NC(=O)CSc2nnc3c(n2)[nH]c2ccc(S(=O)(=O)N(C)C)cc23)cc1	nt	23%	nt	nt	4	nt
CCOC(=O)C(C)Sc1nnc(-c2c[nH]c3ccccc23)n1C (stereo not given)	0%	-2%	1	-10%[46.1 µM]	?	-5
Cc1cccnc1NC(=O)NC(=O)c1ccc(C(C)(C)C)s1	0%	6.3µM*	0	-14%	-6	nt
CCCCCCCC/C=C/C(=O)O	nt	nt	nt	nt	nt	-22
COc1ccc(-c2cn3cccnc3n2)cc1Br	3%	11µM*	-2	5%	26	-11
O=C(Nc1ccc(Cl)cn1)c1ccc(COc2ccccc2Br)o1	5%	11µM*	-2	-28%	-12	-19
CCC(C)NCCOCCOc1ccc(Cl)c2ccccc12 (stereo not given)	0%	-105%	-5	?	14	-78*
CN(C)c1ccc(/C=N/N=C2/NC(=O)/C(=C/c3ccc([N+](=O)[O-])cc3)S2)cc1	0%	-16%	-2	-9%[46.1 µM]	-93*	-20
O=C(NC1CCCC1)c1ccc(Cl)c(S(=O)(=O)N2CCOCC2)c1	-2%	0%	4	nt	-9	1
COc1ccc(-c2csc(NC(=S)NC(=O)/C=C/c3ccco3)n2)cc1Br	2%	-50%	-5	?	?	-14
Cc1ccc(NC(=O)CSc2ncccn2)c([N+](=O)[O-])c1	3%	11µM*	-1	3%	8	-6
O=[N+]([O-])c1ccc(-c2nc(-c3ccncc3)no2)cc1	0%	2.5µM*	-1	7%	-19	14
COc1ccccc1N1CCN(/N=C/C(Cl)=C/c2ccccc2)CC1	0%	4µM*	-3	-2%	-4	?
O=C1NCCN/C1=C\C(=O)c1cccc(Br)c1	1%	11µM*	0	26%	10	8
O=C(Nc1ccc(F)cc1)c1ccc2c(=O)n(CC3CCCO3)c(=S)[nH]c2c1 (stereo not given)	4%	-13%	-1	nt	-10	-68*
O=C(NC1CCCCC1)N1CCc2ccccc21	0%	11µM*	0	6%[46.1 µM]	0	7
COc1cc(SC)ccc1C(=O)Nc1ccc(C)cc1C	-2%	7.9µM*	0	-15%	-16	8
CCC(=O)Nc1ccc(NC(=O)c2ccccn2)cn1	-1%	?	-3	9%[46.1 µM]	-23	11
O=c1oc2cc(O)c(Cl)cc2c2ccccc12	11µM*	-50%	0	7.9µM*	-17	43
